Data reported in PubChem BioAssay AID686979 (National Center for Advancing Translational Sciences (NCATS), 2013).
Screen size: about 420,000 compounds; about 50,000 (12%) were called active. Inconclusive results (about 26%) are left out. The call rests on the fitted dose curve; in most records, active means well fitted inhibition curve with a large enough effect; inconclusive means small, poorly fitted or top-dose-only effect; inactive means flat fitted curve, though single readings scatter. Only a selection was taken, and actives are over-represented in it overall.

Experiment: qHTS for Inhibitors of human tyrosyl-DNA phosphodiesterase 1 (TDP1): qHTS in cells in presence of CPT; further: nearly all actives have a fitted effect of over 55% in size
Conditions: chicken DT40 Tdp1-/-;hTDP1 cells + 20 nM CPT, ATP luminescence, 48 h; series mostly up to 46.2 µM; activity change, negative = growth inhibition: at the top concentration
In short: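 Chicken DT40 Tdp1-/- cells stably complemented with human TDP1 were seeded at 400 cells/well in medium containing 20 nM camptothecin, exposed to pin-transferred compounds, and grown at 37 °C for at least 48 hr. Viability was read as ATP luminescence.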
On the % scale 0 is the no-effect control and ±100 the full control effect; potency means the concentration at half of the fitted maximal effect.

SMILES	activity change, negative = growth inhibition	Potency
CC1CCC(N2CC(=O)N(CCC3=CCCCC3)C(c3ccc(F)cc3)C2=O)CC1 (stereo not given)		13 µM (active)
Cc1cnc(CN(C)C(=O)C2CCC(=O)N(CCc3cccc(F)c3)C2)[nH]1 (stereo not given)	1.53% (inactive)	
COc1ccccc1CCNC(=O)c1cnccn1	-5.44% (inactive)	
CC1=C(C/C=C(\C)CCCC(C)CCCC(C)CCCC(C)C)C(=O)c2ccccc2C1=O (stereo not given)	-6.7% (inactive)	
CCOC(=O)c1cccc(NC(=O)CCc2c(C)nc3ncnn3c2C)c1	3.12% (inactive)	
O=C(NC(CC(=O)N1CCN(c2ccccc2)CC1)c1ccccc1)c1ccccc1Cl (stereo not given)	1.37% (inactive)	
Cc1cc2c(cc1S(=O)(=O)NCc1ccc(Cl)cc1)OCC(=O)N2	-4.04% (inactive)	
C=CCn1c(=NC(=O)c2ccc(S(=O)(=O)N3CCCC3)cc2)sc2cc(NC(C)=O)ccc21	-24.1% (inactive)	
CCCN(CCC)c1ccc(C(O)c2nnc(-c3ccccc3)o2)cc1 (stereo not given)	2.08% (inactive)	
COc1ccc(NC(=O)CC(NC(C)c2ccccc2)C(=O)O)cc1 (stereo not given)	7.18% (inactive)	
CC1CCCN(C(C(=O)Nc2ccc(C(C)C)cc2)c2ccc3c(c2)OCO3)C1 (stereo not given)		18.4 µM (active)
O=C(N/N=C/c1cccc(OC(=O)c2ccc([N+](=O)[O-])cc2)c1)c1cccnc1	10.5% (inactive)	
CC(=O)Oc1cc2c(C(=O)NCCN3CCOCC3)c(C)oc2c2ccccc12		18.4 µM (active)
C[C@H](NC(=O)c1ccccc1Cl)C(=O)OCCOc1cccc(Cl)c1	-17.7% (inactive)	
CCCCNC(=O)c1ccc2c(c1)NC(=O)C(C(C)C)N2 (stereo not given)	-22% (inactive)	
Cc1ccccc1SCC(=O)OCC(=O)N1CC(=O)Nc2ccccc21	5.39% (inactive)	
CC(C)(C)N1CC(c2nc3ccccc3n2Cc2ccc(F)cc2)CC1=O (stereo not given)	-19.6% (inactive)	
Cc1cccc(N(C(=O)c2csnn2)C(C(=O)NCc2ccccc2)c2ccncc2)c1 (stereo not given)	-22% (inactive)	
COc1c(N2CCN(C(=S)Nc3ccccc3F)C(C)C2)c(F)cc2c(=O)c(C(=O)O)cn(C3CC3)c12 (stereo not given)	-27.8% (inactive)	
CCOC(=O)c1ccc2c(c1)nc(C)n2CC	-27.8% (inactive)	
O=C(NCc1ccc(Cl)cc1)NCc1ccc(Cl)cc1	-7.05% (inactive)	
CC(NC(=O)COc1ccc(-c2ccccc2)cc1)C1CCCO1 (stereo not given)		20.6 µM (active)
CCc1nn(CC(=O)Nc2cccc(C)c2C)c(=O)c2cc3sccc3n12	-1.63% (inactive)	
Cn1c(=O)[nH]c(=O)c2c1nc(CN(Cc1ccccc1)Cc1ccccc1)n2CCN1CCOCC1	-16.8% (inactive)	
C[C@H](NS(=O)(=O)c1ccc(Cl)cc1)C(=O)OCC(=O)N1CCOCC1	-9.84% (inactive)	

SMILES	activity change, negative = growth inhibition	Potency
CC(=O)Nc1ccc(OCC(O)CN2CCN(c3ccccc3Cl)CC2)cc1 (stereo not given)	-10.6% (inactive)	
CCc1nnc(NC(=O)C2CCN(C(=O)c3ccccc3C)CC2)s1	2.38% (inactive)	
O=C(Nc1ccn(Cc2ccccc2)n1)c1n[nH]c([N+](=O)[O-])c1Cl	1.99% (inactive)	
O=C(Nc1cccc(NC(=O)c2cccc(F)c2)c1)c1ccccc1	-13.4% (inactive)	
CN(C)C(=O)c1nc2ccc(Cl)cn2c1CN1CCN(c2ncccn2)CC1	-7.94% (inactive)	
CC12CCC(C(=O)N(NC(=O)c3ccccc3O)C1=O)C2(C)C (stereo not given)		20.6 µM (active)
CC(C)Oc1cc(F)ccc1-c1cc(C(=O)Nc2cccc(Cl)c2)[nH]n1		18.4 µM (active)
CCCCC1N2CC3([N+](=O)[O-])CN1CC([N+](=O)[O-])(C2)C3(C)C (stereo not given)	-4.33% (inactive)	
CC1CCCC(NC(=O)COC(=O)c2ccccc2C(=O)N(C)C2CCCCC2)C1C (stereo not given)		23.1 µM (active)
COc1ccccc1N1CCN(C(=O)c2ccc(NC3=NC4CS(=O)(=O)CC4S3)cc2)CC1 (stereo not given)	-12.7% (inactive)	
Cc1ccc(C2(C(F)(F)F)N=C3Sc4cc(C)cc(C)c4N3C(=O)N2)cc1 (stereo not given)	-24% (inactive)	
COc1cccc(CNC(=O)C2CCC(CNS(=O)(=O)c3cccs3)CC2)c1 (stereo not given)	-7.39% (inactive)	
C/C=C/NNC(=O)Cc1ccc(OC)cc1		3.55 µM (active)
CCN(CC)C(=O)C1CCCN(Cc2cccc(Cl)c2)C1 (stereo not given)	-27.2% (inactive)	
NC(=O)CSc1nnc(-c2cccc(S(=O)(=O)N3CCOCC3)c2)o1	-6.32% (inactive)	
COC(=O)[C@@H]1C[C@H]2CC[C@H](O)C[C@H]2N1Cc1ccc(N2CCN(C)CC2)cc1	2.1% (inactive)	
O=c1[nH]c2c(c(=O)n1-c1ccccc1)CCO2	-15.9% (inactive)	
COc1ccc(NS(=O)(=O)c2cc(NC(=O)c3ccc(S(=O)(=O)N(C)C)cc3)ccc2N2CCOCC2)cc1	-1.24% (inactive)	
COc1cc(SC)ccc1C(=O)N(Cc1ccccc1)c1ccccc1	-29.6% (inactive)	
O=C1CC(c2cccc(Cl)c2)CC(O)=C1C=Nc1ccccc1 (stereo not given)	-29.9% (inactive)	
O=C(CCC1CCCC1)N=C1SC2CS(=O)(=O)CC2N1Cc1ccccc1 (stereo not given)	-18.1% (inactive)	
O=[N+]([O-])c1c(NCCO)cc(Sc2nc3ccccc3s2)c2nonc12		0.82 µM (active)
COc1ccc(N(CC(=O)NCCSCc2cccc(Cl)c2)S(C)(=O)=O)cc1	-0.225% (inactive)	
CC1(C(=O)Nc2ccccc2Br)CCN1C(=O)CC1CC1 (stereo not given)	-2.61% (inactive)	
COc1ccc2oc(C(=O)NCc3ccco3)c(C)c2c1	-28.7% (inactive)	

SMILES	activity change, negative = growth inhibition	Potency
CCOC(=O)c1c(NC(=O)c2cc(-c3ccc(Cl)cc3)on2)sc2c1CCCC2	-18.6% (inactive)	
CCOc1ccc(C2c3[nH]c4ccccc4c3CCN2Cc2cn(CC)nc2C)cc1 (stereo not given)	-6.24% (inactive)	
Cc1cc(C)nc(N/N=C/c2ccc([N+](=O)[O-])o2)n1		23.1 µM (active)
O=C1NC[C@H](CCCCN2C[C@H](Cc3ccccc3)N(Cc3ccccc3)C(=O)C2=O)N(CCc2ccc(O)cc2)C1=O	7.35% (inactive)	
CCC(C)N1C(=O)S/C(=C/c2ccc(Sc3nc4ccccc4[nH]3)o2)C1=O (stereo not given)		14.6 µM (active)
Cc1nc2nc[nH]n2c(=O)c1NC(=O)c1cccc(OCC(C)C)c1	-5.85% (inactive)	
S=C(Nc1cccc(Cl)c1)Nc1ccc2cn[nH]c2c1	1.54% (inactive)	
Cc1noc(C)c1NC(=O)N(C)C[C@@H]1Oc2cc(Br)ccc2S(=O)(=O)N([C@@H](C)CO)C[C@H]1C	-16.2% (inactive)	
O=C(CN1CCCCC1)Nc1ccccc1C(=O)NC1CC1	13.4% (inactive)	
CCCc1nn(C)c2c(=O)[nH]c(-c3cc(S(N)(=O)=O)ccc3OCC)nc12	0.591% (inactive)	
N=C1C(c2nc3ccccc3s2)=C(O)CN1NC(=O)c1ccc([N+](=O)[O-])cc1		20.6 µM (active)
COC(=O)c1c(NC(=O)c2ccc(Cl)c(Cl)c2)sc2c1CCCC2	0.169% (inactive)	
COC(=O)c1c(OCc2ccc(F)cc2)cc(=O)n2c1CCN(Cc1ccc3cccnc3c1)CC2	8.77% [at 9.04 µM] (inactive)	
COc1ccc(F)cc1C(=O)C1CCCN(C(=O)CCc2ccccn2)C1 (stereo not given)		16.4 µM (active)
COCCCn1c(SCC(=O)NC2CCCC2)nnc1-c1ccccc1	1.09% (inactive)	
Cc1ccc(C(=O)O)c(NC=O)c1OCc1ccccc1	20.1% (inactive)	
Cc1cccc(N2CCN(C(=O)c3cccc(S(=O)(=O)N4CCc5ccccc5C4)c3)CC2C)c1 (stereo not given)		9.2 µM (active)
Cc1noc(C)c1S(=O)(=O)N(C)C[C@H]1Oc2ccc(NC(=O)C3CCCCC3)cc2C(=O)N([C@H](C)CO)C[C@@H]1C	-22% (inactive)	
CNC(=O)CN1C(=O)NC(c2ccccc2)(c2ccccc2)C1=O	-0.402% (inactive)	
O=C(Nc1ccc(-c2nc3cc(NC(=O)c4ccccc4Cl)ccc3o2)cc1)c1ccccc1Cl		7.31 µM (active)
CCC(C)NC(=O)/C=C/c1ccc(S(=O)(=O)NCc2ccco2)cc1 (stereo not given)	0.277% (inactive)	
CC1C(=O)Nc2ccc(S(=O)(=O)N3CCN(c4ccccc4F)CC3)cc2NC1=O (stereo not given)		9.2 µM (active)
COc1ccc(CCNC(=O)COC(=O)c2cnc(Cl)c(Cl)c2)cc1	-10.5% (inactive)	
C[C@H]1CN([C@@H](C)CO)S(=O)(=O)c2ccc(-c3cccc(F)c3)cc2O[C@@H]1CN(C)C	-11.3% (inactive)	
COc1ccc(N2CCN(C(=O)CSCc3nc(-c4ccccc4Cl)oc3C)CC2)cc1		14.6 µM (active)

SMILES	activity change, negative = growth inhibition	Potency
CC(C)Cc1ccc(C(C)C(=N)N)cc1 (stereo not given)		7.31 µM (active)
CCOC(=O)c1ccc(-n2c(C)nc3c(cnn3-c3ccccc3C)c2=O)cc1	-14.8% (inactive)	
Cn1c(=O)n(CCc2ccccc2)c(=O)c2c1nc1n2CCCN1c1ccccc1	-21.7% (inactive)	
COc1ccc(NC(=O)CN2C(=O)CSC2=O)cc1	4.96% (inactive)	
CC(=O)N1CCC(N(C(=O)Nc2ccc(Cl)cc2)C(C)C)CC1	-1.36% (inactive)	
CC(=O)Nc1nc(C)c(-c2csc(Nc3ccc(S(N)(=O)=O)cc3)n2)s1	-24.8% (inactive)	
COc1ccc(OC)c(-c2csc(-c3cccs3)n2)c1	-17.7% (inactive)	
CCOC(=O)N1CCN(c2cc(C)c([N+](=O)[O-])cc2F)CC1		20.6 µM (active)
FC(F)(F)c1cccc(Nc2ncnc3ccccc23)c1		11.6 µM (active)
CCCc1cc(=O)[nH]c(SCC(=O)N2CCN(S(=O)(=O)c3ccc(C)cc3C)CC2)n1	-5.18% (inactive)	
COc1ccc(-c2csc(Nc3ccc(O)cc3)n2)cc1		10.3 µM (active)
O=C1CN(C(=O)COC(=O)/C=C/c2ccc(F)cc2)c2ccccc2N1	18% (inactive)	
CCc1ccccc1OCC(=O)Nc1ccc2c(c1)OCCO2	-8.05% (inactive)	
NC(CSC1(c2ccccc2)c2ccccc2-c2ccccc21)C(=O)O (stereo not given)	-18.1% (inactive)	
Cc1cccc(NC(=O)c2ccc(COc3ccccc3[N+](=O)[O-])o2)n1	-4.93% (inactive)	
Cc1c(C)n2c(SCC(=O)NC3CCCC3)nnc2[nH]c1=O	13.3% (inactive)	
Cc1ccnc(SCC(=O)Nc2cccc(S(=O)(=O)N3CCOCC3)c2)n1	-17.4% (inactive)	
Cc1cnc(C(=O)OCc2c(C)cc(C(C)(C)C)cc2C)cn1	-21.7% (inactive)	
Cc1ccc(C(=O)Nc2ccc3c(c2)OCCO3)cc1S(=O)(=O)N1CCOCC1	-6.96% (inactive)	
CCCS(=O)(=O)Nc1ccc(-c2cn3c(n2)SCC3)cc1	-0.742% (inactive)	
CCCCc1ccc(S(N)(=O)=O)cc1	0.496% (inactive)	
COc1cc(NC(=O)CSc2nnc3ccc(-c4ccncc4)nn23)cc(OC)c1	-4.16% (inactive)	
CCS(=O)(=O)N1CCC(N2CCN(c3ccccc3)CC2)CC1	3.97% (inactive)	
CS(=O)(=O)N(CC(=O)Nc1ccc(F)cc1)C1CCCCC1	1.39% (inactive)	
Cc1ccc(CC(=O)Nc2ccc(OC(F)F)c(Cl)c2)cc1C	-0.622% (inactive)	
